For 20 molecules, growth inhibition, inhibition and outcome results are on record in PubChem BioAssay.

A short description of assay [1]: antimalarial activity against Dd2 strain (AID 2302;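 active means growth inhibition above 50% at the single 2 µM test dose, taken to imply half-maximal potency below 2 µM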;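 further: 0% = DMSO untreated growth and 100% = chloroquine plus artemisinin killed control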). As to conditions: P. falciparum Dd2 in RBCs, LDH growth readout, 72 h; at 2 µM; active compounds read high.
A short description of assay [2]: human hepatoma cell viability loss – ATP luminescence, cytotoxicity control for P. falciparum antimalarial project, primary screen (AID 2303;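 active means inhibition above 50%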;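 further: 0% = DMSO wells and 100% = digitonin-killed cells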). The settings on record: HepG2 viability, 24-48 h, at 10 µM, active compounds read high.
In assay [3] the target is L-lactate dehydrogenase (Plasmodium falciparum (isolate CDC / Honduras)) (UniProt Q27743). Nature of the assay: PfLDH activity inhibition – cell lysate, 3D7 strain, counter-screen for P. falciparum growth inhibition project (AID 2304).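 Further: 0% = vehicle and 100% = reference inhibitor.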 The settings on record: P. falciparum 3D7 crude extract, LDH APAD/NBT absorbance; at 2 µM; active compounds read high. On the technique in general: A counterscreen serves to expose hits that act by an unwanted route or on another target.

Assay [4] can be described thus: inhibition of 3D7 malaria parasite growth – strain 3D7 (AID 2306).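 Further: 0% = DMSO wells and 100% = chloroquine plus artemisinin control wells.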 The settings on record: P. falciparum 3D7 erythrocytic growth, LDH absorbance, 72 h; at 2 µM; active compounds read high.
The target of assay [5] is Calcium-dependent protein kinase 1 (Plasmodium falciparum (isolate 3D7)) (UniProt P62344). Nature of the assay: PfCDPK1 kinase inhibitors, biochemical, TCAMS library (AID 1159585; cut-off not given, nearly all actives have IC50 up to about 0.98 µM;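 further: inhibitors leave more ATP so luminescence rises with inhibition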). The settings on record: recombinant PfCDPK1, Kinase-Glo ATP depletion luminescence. (Kinase-Glo measures the ATP left after a reaction by luminescence.)
Assay [6] concerns the target Plasmodium falciparum protein kinase 6 (PK6, PF3D7_1337100) (UniProt Q8IDW1). As to the kind of experiment: PfPK6 kinase inhibitors, biochemical, TCAMS library (AID 1159586). As to conditions: recombinant PfPK6, Kinase-Glo ATP depletion luminescence.
For assay [7], the target named is Protein kinase 7 (PK7), Plasmodium falciparum 3D7 (PF3D7_0213400) (UniProt Q7YTF7). Nature of the assay: inhibition of Plasmodium PK7 catalytic activity – biochemical, TCAMS antimalarial set, Kinase-Glo luminescence (AID 1159587). The settings on record: recombinant PfPK7, Kinase-Glo ATP depletion luminescence.
For assay [8], the target named is Calcium-dependent protein kinase 4 (Plasmodium falciparum (isolate 3D7)) (UniProt Q8IBS5). As to the kind of experiment: PfCDPK4 kinase inhibitors, biochemical, TCAMS library (AID 1159588; cut-off not given, nearly all actives have IC50 up to about 0.91 µM). The settings on record: recombinant PfCDPK4, Kinase-Glo ATP depletion luminescence.

Values without a mark were called inactive. For some of these results: Potency and affinity values are given separately. Active and inactive are the calls of the source. Unless noted, how the calls were made is not given here.

A word on the inhibition: it is the drop in the measured response relative to a control, in per cent.

Chain of L-lactate dehydrogenase (Plasmodium falciparum (isolate CDC / Honduras)) (Q27743 whole entry, looked up): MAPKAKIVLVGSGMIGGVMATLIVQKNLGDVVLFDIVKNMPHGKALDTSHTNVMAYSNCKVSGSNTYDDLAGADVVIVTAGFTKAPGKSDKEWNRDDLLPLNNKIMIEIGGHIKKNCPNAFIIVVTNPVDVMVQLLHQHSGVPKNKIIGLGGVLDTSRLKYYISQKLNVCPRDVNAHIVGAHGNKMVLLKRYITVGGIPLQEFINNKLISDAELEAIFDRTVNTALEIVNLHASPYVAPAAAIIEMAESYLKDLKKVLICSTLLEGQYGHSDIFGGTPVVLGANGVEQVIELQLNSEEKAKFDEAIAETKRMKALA
Chain of Plasmodium falciparum protein kinase 6 (PK6, PF3D7_1337100) (Q8IDW1 1-305): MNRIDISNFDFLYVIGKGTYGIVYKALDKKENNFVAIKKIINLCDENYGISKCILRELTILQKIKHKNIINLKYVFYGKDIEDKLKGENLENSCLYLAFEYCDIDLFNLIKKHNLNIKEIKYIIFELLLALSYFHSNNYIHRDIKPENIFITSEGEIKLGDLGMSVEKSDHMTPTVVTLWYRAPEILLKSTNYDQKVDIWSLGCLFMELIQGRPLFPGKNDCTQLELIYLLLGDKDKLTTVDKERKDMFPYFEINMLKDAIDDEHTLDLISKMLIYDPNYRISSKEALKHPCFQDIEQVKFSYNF
Chain of Protein kinase 7 (PK7), Plasmodium falciparum 3D7 (PF3D7_0213400) (Q7YTF7 1-343): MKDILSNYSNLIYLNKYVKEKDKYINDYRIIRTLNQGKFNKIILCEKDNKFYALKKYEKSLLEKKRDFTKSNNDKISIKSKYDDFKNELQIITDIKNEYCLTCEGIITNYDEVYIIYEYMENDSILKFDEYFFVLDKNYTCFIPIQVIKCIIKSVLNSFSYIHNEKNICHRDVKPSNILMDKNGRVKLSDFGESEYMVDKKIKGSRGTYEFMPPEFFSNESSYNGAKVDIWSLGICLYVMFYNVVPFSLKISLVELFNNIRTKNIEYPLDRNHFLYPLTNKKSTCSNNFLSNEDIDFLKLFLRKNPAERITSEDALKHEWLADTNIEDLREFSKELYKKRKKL
Chain of Calcium-dependent protein kinase 4 (Plasmodium falciparum (isolate 3D7)) (Q8IBS5 whole entry, looked up): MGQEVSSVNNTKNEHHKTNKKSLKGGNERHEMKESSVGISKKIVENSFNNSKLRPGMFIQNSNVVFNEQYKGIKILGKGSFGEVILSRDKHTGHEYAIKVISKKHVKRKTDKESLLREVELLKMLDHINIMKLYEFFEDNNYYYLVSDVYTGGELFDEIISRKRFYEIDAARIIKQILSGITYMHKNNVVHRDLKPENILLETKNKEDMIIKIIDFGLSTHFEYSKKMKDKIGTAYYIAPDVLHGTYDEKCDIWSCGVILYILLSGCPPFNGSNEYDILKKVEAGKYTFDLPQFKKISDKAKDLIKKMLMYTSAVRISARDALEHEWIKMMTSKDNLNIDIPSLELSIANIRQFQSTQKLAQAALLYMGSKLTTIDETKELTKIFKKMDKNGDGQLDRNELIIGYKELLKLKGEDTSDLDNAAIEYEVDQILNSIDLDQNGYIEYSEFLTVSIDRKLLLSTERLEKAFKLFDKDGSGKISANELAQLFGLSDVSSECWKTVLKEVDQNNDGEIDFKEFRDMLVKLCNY
Chain of Calcium-dependent protein kinase 1 (Plasmodium falciparum (isolate 3D7)) (P62344 whole entry, looked up): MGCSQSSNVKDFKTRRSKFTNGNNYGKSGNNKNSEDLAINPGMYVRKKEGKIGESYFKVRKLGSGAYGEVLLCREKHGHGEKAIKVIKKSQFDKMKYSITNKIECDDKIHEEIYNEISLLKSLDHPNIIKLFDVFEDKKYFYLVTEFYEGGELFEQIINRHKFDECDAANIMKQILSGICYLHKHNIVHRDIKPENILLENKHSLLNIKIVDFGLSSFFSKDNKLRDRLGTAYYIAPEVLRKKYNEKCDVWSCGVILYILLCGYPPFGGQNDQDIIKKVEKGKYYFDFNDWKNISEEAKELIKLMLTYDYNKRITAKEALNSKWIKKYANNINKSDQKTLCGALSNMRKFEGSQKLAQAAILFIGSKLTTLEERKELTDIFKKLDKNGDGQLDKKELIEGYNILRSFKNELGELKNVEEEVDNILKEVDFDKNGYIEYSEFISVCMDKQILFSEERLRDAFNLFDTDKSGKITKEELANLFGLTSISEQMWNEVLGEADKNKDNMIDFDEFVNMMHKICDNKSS

As to `Cc1cc(-c2ccc(NC(=O)c3coc4ccc(N5C[C@@H](C)N(C)[C@@H](C)C5)cc34)cc2C)cc(C)n1`, the growth inhibition in assay [1] is 62% (active); in assay [4], 94% (active). Also, the inhibition in assay [2] was 13%; in assay [3], -4%. For the same molecule, the outcome in assay [5], in assay [6], in assay [7] and in assay [8] was inactive.
`CS(=O)(=O)c1ccc(CCNCc2ccc(-c3ccc(CNC4Cc5ccccc5C4)cc3)nc2)cc1`: the growth inhibition in assay [1] was 80% (active); in assay [4], 100% (active). In addition, the inhibition is 18% in assay [2] and -3% in assay [3]. Also, the outcome in assay [5], in assay [6], in assay [7] and in assay [8] was inactive.
As to `O=C(Nc1cc(C(F)(F)F)cc(C(F)(F)F)c1)N1CCC(CCN2CCC(c3c[nH]c4ccccc34)CC2)CC1`, the growth inhibition in assay [1] was 16%; in assay [4], 91% (active). For the same molecule, the inhibition in assay [2] is 17%; in assay [3] it was 6%. In addition, the outcome in assay [5], in assay [6], in assay [7] and in assay [8] was inactive.
Turning to `Cc1noc(C)c1-c1ccc2c(Nc3ccc(C#N)cc3)c(C(N)=O)cnc2c1`, the figures for the growth inhibition in assay [1] and in assay [4] were 73% (active) and 97% (active), respectively. The figures for the inhibition in assay [2] and in assay [3] were 6% and 7%, respectively. For the same molecule, the outcome in assay [5], in assay [6], in assay [7] and in assay [8] was inactive.
For `COc1ccccc1CCNc1ncnc2c1[nH]c1ccc(F)cc12`, the growth inhibition in assay [1] was 68% (active); in assay [4], 95% (active). Further, the results for the inhibition in assay [2] and in assay [3] were 49% and 0%, respectively. Also, the result in assay [5], in assay [6], in assay [7] and in assay [8] was inactive.
With `CN(C)CCCc1cc2c(cc1Cl)CCN2C(=O)Nc1ccc(-c2ccncc2)c2ccccc12`, the growth inhibition is -2% in assay [1] and 94% (active) in assay [4]. Moreover, the results for the inhibition in assay [2] and in assay [3] were 4% and -2%, respectively. Besides, the outcome in assay [5], in assay [6], in assay [7] and in assay [8] was inactive.
For the molecule `CCN(CC)S(=O)(=O)c1cc(-c2ccc(=O)n(CC(=O)c3ccc(C)cc3)n2)ccc1C`, the growth inhibition in assay [1] was 66% (active); in assay [4], 86% (active). The inhibition is 6% in assay [2] and -3% in assay [3]. Besides, the outcome in assay [5], in assay [6], in assay [7] and in assay [8] was inactive.
For `CCC(CC)N1CCN(CC(=O)Nc2ccc([N+](=O)[O-])cc2C(=O)Nc2cccc(OC)c2)CC1`, the figures for the growth inhibition in assay [1] and in assay [4] were 35% and 100% (active), respectively. The inhibition in assay [2] is 35%; in assay [3], 0%. The outcome in assay [5], in assay [6], in assay [7] and in assay [8] was inactive.
For `COc1ccc(NC(=O)c2ccc(-c3nc(-c4ccc(Cl)cc4)cs3)cc2)cc1N1CCN(C)CC1`, the growth inhibition is 34% in assay [1] and 91% (active) in assay [4]. Besides, the inhibition in assay [2] was 30%; in assay [3], 0%. The result in assay [5], in assay [6], in assay [7] and in assay [8] was inactive.
`CCc1ccc(CN(Cc2ccc(C)cc2)Cc2ccc(NC(C)=O)cc2)cc1`: the growth inhibition in assay [1] is 79% (active); in assay [4], 89% (active). The results for the inhibition in assay [2] and in assay [3] were 6% and -1%, respectively. Besides, the result in assay [5], in assay [6], in assay [7] and in assay [8] was inactive.
`Cc1ccccc1CNc1ccc2nc(N)nc(N)c2c1`: the growth inhibition in assay [1] is 90% (active); in assay [4], 101% (active). Also, the results for the inhibition in assay [2] and in assay [3] were 59% (active) and -3%, respectively. The result in assay [5], in assay [6], in assay [7] and in assay [8] was inactive.
Turning to `COc1cccc2[nH]c(NCCCNCc3cc(Br)cc(Br)c3)nc12`, the growth inhibition is 2% in assay [1] and 88% (active) in assay [4]. Besides, the values for the inhibition in assay [2] and in assay [3] were 5% and -8%, respectively. Moreover, the outcome in assay [5], in assay [6], in assay [7] and in assay [8] was inactive.
Turning to `COc1ccc(C=NNc2c3ccccc3nc3ccccc23)c2ccccc12`, the growth inhibition is 23% in assay [1] and 82% (active) in assay [4]. Moreover, the inhibition was 9% in assay [2] and 2% in assay [3]. Also, the result in assay [5], in assay [6], in assay [7] and in assay [8] was inactive.
Regarding `C=Cc1c(C2CCN(CCCCNC(=O)c3ccc(-c4ccc(C#N)cc4)cc3)CC2)ccc2c1CCCC2`, the growth inhibition was 75% (active) in assay [1] and 94% (active) in assay [4]. Besides, the results for the inhibition in assay [2] and in assay [3] were 75% (active) and 1%, respectively. Besides, the result in assay [5], in assay [6], in assay [7] and in assay [8] was inactive.
Consider `CNc1ccc(CNCc2cccc(-c3ccc(-c4nc5ccccc5[nH]4)s3)c2)cc1`, for which the growth inhibition in assay [1] was 77% (active); in assay [4], 100% (active). Further, the inhibition in assay [2] was 15%; in assay [3], -3%. The result in assay [5], in assay [6], in assay [7] and in assay [8] was inactive.
In the case of `CCNc1cc(C(=O)N[C@@H](Cc2ccccc2)[C@H](O)CNCc2cccc(OC)c2C)cc(N2CCCCS2(=O)=O)c1`, the figures for the growth inhibition in assay [1] and in assay [4] were 98% (active) and 97% (active), respectively. The inhibition in assay [2] was 8%; in assay [3] it was -1%. The outcome in assay [5], in assay [6], in assay [7] and in assay [8] was inactive.
For `O=C(Cn1c(CCc2cccc(F)c2F)nc(=O)c2ccccc21)N(Cc1ccc(-c2ccc(C(F)(F)F)cc2)cc1)C1CCN(C2CCSCC2)CC1`, the growth inhibition in assay [1] is 93% (active); in assay [4] it was 99% (active). The inhibition in assay [2] was 97% (active); in assay [3] it was 0%. In addition, the result in assay [5], in assay [6], in assay [7] and in assay [8] was inactive.
With `CC(C)CNCc1cccc(-c2cccc(CN(CCN(C)C)C(=O)NCCc3ccccc3)c2)c1`, the growth inhibition in assay [1] was 83% (active); in assay [4], 99% (active). The inhibition in assay [2] was 84% (active); in assay [3], -4%. Further, the outcome in assay [5], in assay [6], in assay [7] and in assay [8] was inactive.
On to `O=C(NC1CCN(c2ccnc(Nc3ccc(F)cc3)n2)C1)c1cc2ccccc2s1` (stereo not given), for which the values for the growth inhibition in assay [1] and in assay [4] were 80% (active) and 99% (active), respectively. The inhibition is 6% in assay [2] and -8% in assay [3]. The outcome in assay [5], in assay [6], in assay [7] and in assay [8] was inactive.
For `CCCCCCNC(=O)C1Cc2c([nH]c3ccc(Br)cc23)C2(CCN(Cc3ccccc3)CC2)N1` (stereo not given), the growth inhibition in assay [1] was 75% (active); in assay [4] it was 100% (active). Moreover, the results for the inhibition in assay [2] and in assay [3] were 100% (active) and 6%, respectively. In addition, the result in assay [5], in assay [6], in assay [7] and in assay [8] was inactive.
